{
  "source": "ChEMBL document CHEMBL3988442",
  "about": "“University of Dundee, Small-Polar-MMV Screening Library” (2021)",
  "note": "Screen size: about 48,000 compounds; about 13,000 (27%) showed an effect of 50% or more. Some of the results follow.",
  "data": [
    {"tested_on": "Wolbachia pipientis", "test": "Anti-Wolbachia Cell-Based Screen", "type": "functional", "set-up": "scale not given: in the data most compounds retested in dose-response had high values", "conditions": "5 µM", "units": {"Percent Effect": "%"}, "values": [
      {"molecule": "Cc1nc(C(C)N(C)Cc2nc(CCC(C)C)no2)c(C)s1", "note": "(configuration not stated)", "Percent Effect": 1.881},
      {"molecule": "COCCOc1ccc(C(=O)N[C@@H]2CNCCC[C@H]2O)cc1", "Percent Effect": -1.711},
      {"molecule": "CCc1ncc2c(n1)CN(CC(=O)Nc1ccncc1)CC2", "Percent Effect": 110.2},
      {"molecule": "CC(C)CCn1cc(C(C(=O)O)N2CCC(N3CCSCC3)CC2)cn1", "note": "(configuration not stated)", "Percent Effect": 123.7},
      {"molecule": "Cc1cc(C(=O)N2CCN(c3nc4c(F)cccc4s3)CC2)no1", "Percent Effect": 123.7},
      {"molecule": "CN(C)C(=O)N1CCN(Cc2ccc3occc3c2)[C@H]2CS(=O)(=O)C[C@H]21", "Percent Effect": -2.327},
      {"molecule": "CCN1CCCC(O)(CNCc2ccccn2)C1", "note": "(configuration not stated)", "Percent Effect": -18.44},
      {"molecule": "Cc1nn(C)c(Cl)c1C1CCCN1C(=O)c1csnn1", "note": "(configuration not stated)", "Percent Effect": 106},
      {"molecule": "Cc1nnc(CN(Cc2ccccc2C(F)(F)F)C2CC2)o1", "Percent Effect": -10.33},
      {"molecule": "Cc1nccc(NCc2cncc3c2CCN(CC2CC2)C3)n1.Cl.Cl", "Percent Effect": 94.72},
      {"molecule": "O=C(CN1CC(n2cccn2)C1)NCCC1=CCCCC1", "Percent Effect": 104.9},
      {"molecule": "CN(C)CC(=O)N1Cc2nc(C(=O)NCc3ccccc3)oc2C1", "Percent Effect": 4.563},
      {"molecule": "CC(=O)N1CCCC(C(=O)NCc2noc(Cc3ccccc3)n2)C1", "note": "(configuration not stated)", "Percent Effect": 10.7},
      {"molecule": "O=C(O)C1(n2ccc(-c3ccco3)n2)CCN(Cc2cccnc2)CC1", "Percent Effect": 100.5},
      {"molecule": "CCc1cc(C(=O)N2CCCC(Cc3ccc(NC)nn3)C2)on1", "note": "(configuration not stated)", "Percent Effect": 109.6},
      {"molecule": "Cc1ccc(CNCc2nnc3n2CCCC3C(F)(F)F)s1", "note": "(configuration not stated)", "Percent Effect": -0.9896},
      {"molecule": "CC(=O)N1CCC(c2nnc3ccc(C(=O)NCCN(C)C)cn23)C1", "note": "(configuration not stated)", "Percent Effect": -5.924},
      {"molecule": "Cc1nccn1-c1cc(CNC(=O)c2ccccn2)ccn1", "Percent Effect": -23.44},
      {"molecule": "COC(=O)CNc1cc(C(=O)NCC(F)(F)F)cc(F)c1C", "Percent Effect": 5.099},
      {"molecule": "CN(C)C(=O)N1CCOCC2(CCN(c3ncccn3)C2)C1.O=C(O)C(F)(F)F", "note": "(configuration not stated)", "Percent Effect": -1.009},
      {"molecule": "Cc1ccc(CN2C[C@@H]3CN(CC4CCOCC4)CCO[C@@H]3C2)s1.O=C(O)C(F)(F)F.O=C(O)C(F)(F)F", "Percent Effect": -6.305},
      {"molecule": "Cc1nc(CN2CCC(CNC(=O)NCCC3CCC3)CC2)oc1C", "Percent Effect": -2e-14},
      {"molecule": "CCN(Cc1nnsc1Cl)C(C)c1ccc(C#N)cc1", "note": "(configuration not stated)", "Percent Effect": 1.58},
      {"molecule": "c1ccc(-c2nnc(CNCCn3cccn3)o2)cc1", "Percent Effect": -4.985},
      {"molecule": "Cc1cccc(CNc2nnc(C(C)C)o2)c1", "Percent Effect": -24.34},
      {"molecule": "COc1cccc(CC(=O)N2CCC(O)(C(F)(F)F)C2)c1", "note": "(configuration not stated)", "Percent Effect": -3.145},
      {"molecule": "O=C(NCC(O)c1ccc(F)c(F)c1)c1cccnc1O", "note": "(configuration not stated)", "Percent Effect": -2.059}
    ]}
  ]
}
